Source: PubChem BioAssay
DT40 TDP1 CPT: growth inhibition of DT40 Tdp1-/-;hTDP1 cells with camptothecin (screen for TDP1 inhibitors). chicken DT40 Tdp1-/-;hTDP1 cells + 20 nM CPT, ATP luminescence, 48 h. Potency, µM (doses to about 46.2 µM), for inactives: at the top dose activity change, negative = growth inhibition, hits mostly inhibitors. actives 12% (n = 420,000). AID 686979; also: potency is read from the fitted curve at half-maximal effect; nearly all actives have a fitted effect of over 55% in size
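Cell growth measured by CellTiter-Glo luminescence after a minimum 48 h, 37 C compound exposure with 20 nM CPT in Tdp1-knockout DT40 cells stably expressing hTDP1, seeded 400/well; qHTS titration format.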
HT1080NT lethal: kills 2HG-producing HT-1080-NT fibrosarcoma cells | HT-1080-NT fibrosarcoma viability, CellTiter-Glo ATP luminescence, 48 h | Potency, µM (titrated, usually from 46.1 µM), for inactives: at the top dose activity, negative = less viability, most hits filed as cytotoxic | actives 1.6% (n = 360,000) | AID 686970;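 also: NT is the 2HG producing partner of a matched IDH1 knockdown line; potency is read from the fitted curve at half-maximal effect; 0% = DMSO-treated cells and -100% = media-only wells without cells; nearly all actives have a fitted effect of over 55% in size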
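Read-out is CellTiter-Glo luminescence after 10 minutes at room temperature, following 48 hours' compound treatment of HT-1080-NT cells (750 cells/well, RPMI, 5% FBS, 37 degrees C).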
HT1080 IDH1KD tx: toxicity to HT-1080 IDH1 knockdown cells (counter line) | HT-1080 IDH1 knockdown viability, ATP luminescence, 48 h | Potency, µM (highest dose often 46.1 µM), inactives show at the highest dose activity, negative = toxicity, actives largely listed as cytotoxic | actives 2% (n = 360,000);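 also: potency is read from the fitted curve at half-maximal effect; 0% = DMSO wells and -100% = cell-free medium wells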
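After a 2 h attachment period, IDH1KD HT-1080 cells took pin-transferred compound for 48 h at 37 °C; ATP-based luminescence after 10 min room-temperature reagent incubation reported viability.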
IL-1B inflam inh: inhibitors of inflammasome signaling (IL-1 beta secretion); THP-1 LPS/ATP IL-1B secretion, AlphaLISA, 16 h; active compounds read low; activity change, % at 57.5 µM; actives 4.7% (n = 360,000); AID 743279; in the data active = activity change below about -50%; inconclusive = mostly about -30% to -49%
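Secreted IL-1B measured by AlphaLISA bead assay after 16 h compound exposure of THP-1 cells; compounds (final up to 57.5 uM) added 1 h before LPS (250 ng/mL) and ATP (1.25 mM) stimulation; lower signal means less secretion.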
DT40 TDP1 no CPT: qHTS for Inhibitors of human tyrosyl-DNA phosphodiesterase 1 (TDP1): qHTS in cells in absence of CPT; AID 686978, 2013; Potency, µM (series often up to 46.2 µM), inactives show at the highest dose activity change, negative = growth inhibition, usual class: inhibitors; DT40 Tdp1-/- hTDP1 cells, no CPT, ATP luminescence, 48 h; actives 15% (n = 420,000); also: potency is read from the fitted curve at half-maximal effect; nearly all actives have a fitted effect of over 55% in size
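Compound effects on proliferation are scored in DT40 Tdp1-/-;hTDP1 cells in the absence of CPT. ATP levels (CellTiter-Glo luminescence) are recorded after a ≥48 hr, 37 °C incubation.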
ELG1 repair inh: blocks ELG1-dependent DNA repair in HEK293T cells | actives 2.3% (n = 330,000) | AID 504467 | Potency, µM (series often up to 46.1 µM), for inactives: top-dose activity change, negative = inhibition, most hits filed as inhibitors | HEK293T ELG1-luciferase reporter, luminescence, 16 h; DNA damage induced by 5-fluorouridine; also: potency is read from the fitted curve at half-maximal effect; nearly all actives have a fitted effect of over 55% in size
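HEK293T cells expressing luciferase-tagged ELG1 (2,000/well) received 5-Fluorouridine plus compound or DMSO for 16 hr at 37 °C. Luciferase was read by ONE-Glo luminescence after 30 min at room temperature.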
* hit, by the source's call; ? = inconclusive; nt = no result given; [ ] = dose if it differs, or a comment. Rows were chosen to be rich in hits. Some 19% of all compounds tested hit in one or more screens of this group. Unless noted, calls follow the shape of the dose curve; as a rule, active = well fitted curve in the direction sought with a large enough effect; inconclusive = small, poorly fitted or top-dose-only effect, or another doubt; inactive = no such curve, though single readings can be large; an effect the other way counts as inactive or inconclusive. Unless noted, % is scaled to controls: 0 for no effect and ±100 for the full control effect.

SMILES	DT40 TDP1 CPT	HT1080NT lethal	HT1080 IDH1KD tx	IL-1B inflam inh	DT40 TDP1 no CPT	ELG1 repair inh
COc1ccc(C(CNC(=O)c2cccc(S(=O)(=O)Nc3ccc(F)cc3)c2)N2CCCC2)cc1 (stereo unspecified)	?	-3%	0%	-25	?	nt
COC(=O)C1CCN(C(c2ccccc2Cl)c2sc3nc(-c4ccco4)nn3c2O)CC1 (stereo unspecified)	-28%	nt	nt	nt	-10%	nt
COc1ccc2c(c1)[C@H]1[C@H](CO2)[C@H](c2ccccc2)[C@]2(C)C(=O)Nc3ccc(F)cc3C(=O)N12	?	?	?	-57*	?	3%
COc1ccc([C@H]2CC(=O)C=C(c3cccc(Br)c3)C2)cc1OC	?	-28%	-29%	-14	13µM*	18µM*
NS(=O)(=O)c1ccc(CCNC(=S)Nc2ccccc2)cc1	-28%	1%	2%	0	-18%	-11%
COc1cc(C2C(C#N)=C(N)N(c3cccnc3)C3=C2C(=O)CCC3)ccc1O (stereo unspecified)	-1%	2%	26%	-59*	-1%	9%
Cc1cc(N2CCN(C(=O)c3ccco3)CC2)nc(-c2ccccc2)n1	?	-6%	6%	?	18µM*	0%
COc1cc(CNC23CC4CC(CC(C4)C2)C3)ccc1OCc1ccccc1	29µM*	-15%	-5%	-17	21µM*	-29%
Cc1sc2nc(CSc3nnnn3-c3ccc(Cl)cc3)[nH]c(=O)c2c1C	?	-2%	-12%	4	16µM*	?
CN1CCN(c2ncc3nc(-c4ccccc4)c(=O)n(Cc4cccs4)c3n2)CC1	?	nt	nt	nt	16µM*	nt
CCCCC(C(=O)NC1CCCC1)N(Cc1ccco1)C(=O)Cn1nnc(-c2ccc(F)cc2)n1 (stereo unspecified)	23µM*	-2%	-15%	?	23µM*	16µM*
CC(=O)N1CCCc2cc(S(=O)(=O)N3CCCC(C(=O)Nc4ccc(C)c(F)c4)C3)ccc21 (stereo unspecified)	?	nt	nt	nt	21µM*	nt
O=C(Nc1cccc(F)c1)N1CC=C(n2c(=O)[nH]c3ccccc32)CC1	?	-8%	-1%	-59*	?	?
CCN1N=C(c2ccccc2)Cn2c1nc1ccccc12	?	-9%	-12%	1	16µM*	-6%
Fc1ccc(-c2csc(-c3ccncc3)n2)cc1	16%	-25%	-21%	4	16%	-7%
COc1ccc(-c2nc3sc(CCNC(=O)C(=O)Nc4ccccc4C#N)c(C)n3n2)cc1	-9%	nt	nt	nt	-21%	nt
O=C(c1ccoc1)N1CCN(c2cc(-c3cccnc3)nc3cc(-c4cccc(Cl)c4)nn23)CC1	18µM*	-3%	-3%	?	7.3µM*	nt
CSc1ccccc1NC(=S)NC1CCCC1	-4%	8%	-1%	9	10%	0%
O=C(Nc1ccc(S(=O)(=O)N2CCCCCC2)cc1)c1ccco1	-9%	0%	17%	1	-22%	?
Cc1ccc(C(=O)N2CCc3cc(CNS(=O)(=O)c4cccs4)ccc32)cc1	15µM*	nt	nt	nt	18µM*	nt
CCOc1ccc(NC(=O)NCCN2CCN(c3cc(Cl)ccc3C)CC2)cc1	21µM*	nt	nt	nt	?	nt
CC(=O)Nc1cccc(-c2ccnc3c2CC(C)(C(=O)NCC2CC2)O3)c1 (stereo unspecified)	4.1µM*	nt	nt	69	2.9µM*	nt
Cc1ccccc1C(=O)N1CCC2CC1c1cc(Cl)ccc12 (stereo unspecified)	-24%	5%	1%	27	?	nt
O=C(N/N=C/c1cccc([N+](=O)[O-])c1)c1cc2ccccc2o1	?	14%	?	2	23µM*	23%
Cc1cc(OC(C)C(=O)N(Cc2ccco2)Cc2ccco2)cc(C)c1Cl (stereo unspecified)	15µM*	nt	nt	nt	9.2µM*	nt
SMILES	DT40 TDP1 CPT	HT1080NT lethal	HT1080 IDH1KD tx	IL-1B inflam inh	DT40 TDP1 no CPT	ELG1 repair inh
CC1=C(C(=O)Nc2ccc(C)cc2C)C(c2ccc[nH]2)n2ncnc2N1 (stereo unspecified)	4%	nt	nt	nt	0%	nt
CCNc1oc(COc2ccccc2F)nc1C#N	?	3%	2%	-10	-6%	?
O=C(CSc1nnc(-c2ccc(S(=O)(=O)N3CCCC3)cc2)o1)NCc1ccccc1	23µM*	-26%	-9%	5	18µM*	?
CCc1nc(Nc2ccc(N3CCN(C(C)=O)CC3)cc2)c2oc3ccccc3c2n1	21µM*	-9%	-22%	-28	13µM*	9.2µM*
CCc1ccc2cc3c(cc2n1)C(=O)c1ccccc1-3	-22%	2%	-1%	3	?	nt
Cc1ccc(NC(=O)c2ccc(Cn3cc(Br)cn3)o2)cc1	?	-1%	-13%	-13	21µM*	-25%
CCCN(CCC)CCCNC(=S)Nc1ccc2nc(N3CCCC3)cc(C)c2c1	?	?	?	?	13µM*	-10%
COc1cc(C2CC(=O)Nc3c2c(=O)[nH]c2ncnn32)ccc1O (stereo unspecified)	-1%	nt	nt	nt	-15%	nt
CCc1ccc(CNC(=O)C2CCN(S(=O)(=O)N3CCCCC3)CC2)cc1	?	-4%	-10%	-19	23µM*	nt
O=C(C[n+]1ccc(/C=C/c2ccccc2)cc1)c1ccc2c(c1)OCCO2	?	?	16µM*	-94*	9.2µM*	?
COc1ccc(S(=O)(=O)Nc2ccccc2)cc1	21%	-18%	-16%	22	-27%	nt
CN(C(=O)Nc1ccccc1)C1CCCCC1	4%	15%	8%	-9	1%	?
CCOC(=O)c1cc(CC)sc1/N=C/C1=C(O)CC(C)(C)CC1=O	-22%	-3%	17%	8	-14%	6%
CCOc1ccccc1N1CC(c2nc3ccccc3n2CCOc2ccccc2)CC1=O (stereo unspecified)	-27%	nt	nt	nt	-24%	nt
CCN(CC)C(=O)CCSc1nnc(-c2ccco2)o1	6%	14%	8%	0	1%	?
COc1cccc(-c2cc(C(=O)Nc3ccc(F)cc3)[nH]n2)c1	?	nt	nt	nt	16µM*	nt
